The target in assay [1] is Rap guanine nucleotide exchange factor 3 (Homo sapiens) (UniProt O95398). The assay is described as follows: Confirmatory qHTS for antagonist of cAMP-regulated guanine nucleotide exchange factor 3 (EPAC1) (AID 1645880). Also: nearly all actives have a fitted effect of over 55% in size. Also: potency is read from the fitted curve at half-maximal effect. In a few lines: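 Released BODIPY-GDP fluoresces less than Rap1-bound BODIPY-GDP; the signal is followed at 480/540 nm at 5-min intervals over 30 min, after 5 min at room temperature. Reactions contain 100 nM EPAC1, 250 nM RAP1B-BODIPY-GDP and 50 uM GDP; results are normalized to ATA and DMSO.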
Chain of Rap guanine nucleotide exchange factor 3 (Homo sapiens) (O95398 whole entry, looked up): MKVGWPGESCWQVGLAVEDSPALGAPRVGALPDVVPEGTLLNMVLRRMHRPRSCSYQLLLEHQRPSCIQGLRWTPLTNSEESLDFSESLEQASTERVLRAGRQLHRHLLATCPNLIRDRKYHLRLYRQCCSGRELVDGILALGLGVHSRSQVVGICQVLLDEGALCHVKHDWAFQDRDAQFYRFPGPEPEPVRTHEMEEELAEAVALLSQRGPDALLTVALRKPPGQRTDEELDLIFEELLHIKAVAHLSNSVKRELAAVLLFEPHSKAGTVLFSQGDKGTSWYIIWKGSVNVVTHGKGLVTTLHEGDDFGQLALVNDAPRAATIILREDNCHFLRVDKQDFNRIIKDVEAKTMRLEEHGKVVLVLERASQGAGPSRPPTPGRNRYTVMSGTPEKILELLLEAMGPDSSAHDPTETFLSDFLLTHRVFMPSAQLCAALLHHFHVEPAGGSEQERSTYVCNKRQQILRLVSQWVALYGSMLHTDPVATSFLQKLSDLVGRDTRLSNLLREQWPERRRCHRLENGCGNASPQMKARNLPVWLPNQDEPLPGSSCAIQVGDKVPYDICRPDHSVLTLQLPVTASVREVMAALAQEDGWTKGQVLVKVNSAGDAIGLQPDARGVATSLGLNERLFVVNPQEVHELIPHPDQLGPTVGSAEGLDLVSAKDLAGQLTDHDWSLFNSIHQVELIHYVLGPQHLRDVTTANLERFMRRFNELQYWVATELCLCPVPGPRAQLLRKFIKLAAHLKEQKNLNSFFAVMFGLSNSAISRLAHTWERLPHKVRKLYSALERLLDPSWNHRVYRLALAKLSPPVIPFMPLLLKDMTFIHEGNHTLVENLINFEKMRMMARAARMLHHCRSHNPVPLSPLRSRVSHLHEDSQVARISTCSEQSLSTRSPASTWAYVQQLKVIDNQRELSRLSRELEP
On the technique in general: qHTS replaces the single test concentration by a dilution series.

For assay [2] the target is unchanged. Description: Confirmatory qHTS for agonist of cAMP-regulated guanine nucleotide exchange factor 3 (EPAC1) (AID 1645881). Also: nearly all actives have a fitted effect of over 75% in size. Also: potency is read from the fitted curve at half-maximal effect.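 As to activation: EPAC1 catalysed release of BODIPY-GDP from Rap1B seen as fluorescence loss; 100% = effect of cAMP agonist control.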
Assay [3] deals with Rap guanine nucleotide exchange factor 4 (Homo sapiens) (UniProt Q8WZA2). Description: Confirmatory qHTS for agonist of cAMP-regulated guanine nucleotide exchange factor 4 (EPAC2) (AID 1645884).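 Also: nucleotide exchange releases bodipy-GDP from Rap1 and this lowers its fluorescence; nearly all actives have a fitted effect of over 65% in size.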 Also: potency is read from the fitted curve at half-maximal effect. As to activation: % is scaled to controls: 0 for no effect and ±100 for the full control effect.
Chain of Rap guanine nucleotide exchange factor 4 (Homo sapiens) (Q8WZA2 whole entry, looked up): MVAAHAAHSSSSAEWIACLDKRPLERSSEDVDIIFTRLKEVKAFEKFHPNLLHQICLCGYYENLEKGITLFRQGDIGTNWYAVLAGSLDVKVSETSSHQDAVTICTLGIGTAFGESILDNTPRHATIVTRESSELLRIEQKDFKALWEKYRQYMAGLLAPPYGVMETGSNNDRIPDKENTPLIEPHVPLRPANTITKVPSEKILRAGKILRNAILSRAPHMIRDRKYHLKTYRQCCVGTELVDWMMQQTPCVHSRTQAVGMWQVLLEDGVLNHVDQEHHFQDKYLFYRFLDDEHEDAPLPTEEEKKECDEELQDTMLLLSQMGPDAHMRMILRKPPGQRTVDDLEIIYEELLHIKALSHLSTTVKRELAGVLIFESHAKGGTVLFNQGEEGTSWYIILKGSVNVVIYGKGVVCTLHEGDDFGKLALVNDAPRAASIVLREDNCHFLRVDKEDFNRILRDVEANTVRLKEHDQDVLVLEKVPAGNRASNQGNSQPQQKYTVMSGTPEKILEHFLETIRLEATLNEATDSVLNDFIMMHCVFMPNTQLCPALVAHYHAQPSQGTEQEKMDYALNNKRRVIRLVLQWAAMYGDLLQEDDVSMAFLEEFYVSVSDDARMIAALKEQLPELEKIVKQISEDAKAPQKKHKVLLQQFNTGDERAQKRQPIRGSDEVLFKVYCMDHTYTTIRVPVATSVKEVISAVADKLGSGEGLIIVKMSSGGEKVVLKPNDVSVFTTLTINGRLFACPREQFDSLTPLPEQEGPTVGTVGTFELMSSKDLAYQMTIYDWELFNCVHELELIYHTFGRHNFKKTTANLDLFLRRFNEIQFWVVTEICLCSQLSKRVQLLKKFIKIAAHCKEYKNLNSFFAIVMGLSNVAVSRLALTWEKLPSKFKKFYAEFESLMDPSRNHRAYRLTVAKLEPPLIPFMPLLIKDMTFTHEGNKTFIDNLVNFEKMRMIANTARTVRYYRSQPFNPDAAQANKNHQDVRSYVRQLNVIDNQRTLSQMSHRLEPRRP
The target is the same in assay [4]. Description: Confirmatory qHTS for antagonist of cAMP-regulated guanine nucleotide exchange factor 4 (EPAC2) (AID 1645885). Also: nearly all actives have a fitted effect of over 25% in size. Also: potency is read from the fitted curve at half-maximal effect. As to activity change, negative = inhibition: % is scaled to controls: 0 for no effect and ±100 for the full control effect.
Assay [5] concerns the target Rap guanine nucleotide exchange factor 3 (Homo sapiens) (UniProt O95398). Description: Counterscreen qHTS for antagonist of cAMP-regulated guanine nucleotide exchange factor 3 (EPAC1) (AID 1645888). Also: % of control where 0% means no effect. In short, it runs like this:
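Measured: fluorescence of BODIPY-GDP bound to Rap1B, which falls as exchange proceeds. Conditions include 50 uM competing GDP, 5 and 30 min reads, and a later cAMP challenge for antagonist detection.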
In general terms: A counterscreen serves to expose hits that act by an unwanted route or on another target.

Inconclusive results are not listed. Values without a mark were called inactive. The source made the active and inactive calls. Calls follow the shape of the dose curve; as a rule, active = well fitted curve in the direction sought with a large enough effect; inconclusive = small, poorly fitted or top-dose-only effect, or another doubt; inactive = no such curve, though single readings can be large; an effect the other way counts as inactive or inconclusive.

In the case of `CCCCn1c(N)c(N(CCC(C)C)C(=O)Cc2ccc(S(=O)(=O)N3CCOCC3)s2)c(=O)[nH]c1=O`, the Potency result in assay [1], in assay [2], in assay [3], in assay [4] and in assay [5] was “inactive” throughout.

For `NC(=O)c1cc2ccccc2o/c1=N\NC(=O)c1ccncc1`, the Potency entry in assay [1], in assay [2] and in assay [4] was “inactive” each time. Moreover, in assay [3], the activation is 1.92% [at 17.1 µM, percent relative to cAMP agonist control]. In addition, the activity change, negative = inhibition in assay [5] is -2.29% [at 30.8 µM].

Consider `N#C/C(=C\c1ccc(C(=O)O)cc1)c1nc2sc3c(c2c(=O)[nH]1)CCCC3`, for which the Potency entry in assay [1], in assay [2] and in assay [4] was “inactive” each time. Also, the activation in assay [3] was 10.5% [at 17.1 µM, percent relative to cAMP agonist control]. In addition, the activity change, negative = inhibition in assay [5] is 7.93% [at 30.8 µM].

As for `Cc1ccccc1NC1=C/C(=N\S(=O)(=O)c2ccc(C(=O)O)cc2)c2ccccc2C1=O`, in assay [1], the Potency is 14.1 µM (active). Also, the Potency result in assay [2] and in assay [4] was “inactive” throughout. Moreover, the activation in assay [3] is 1.42% [at 17.1 µM, percent relative to cAMP agonist control]. Further, the activity change, negative = inhibition in assay [5] was -15% [at 30.8 µM].

For `CC(C)C1CC2=C(C(=O)OC(C)(C)O2)C(c2ccc(F)cc2)O1` (stereo not given), the Potency result in assay [1], in assay [2] and in assay [4] was “inactive” throughout. In addition, the activation in assay [3] was 4.14% [at 17.1 µM, percent relative to cAMP agonist control]. Besides, the activity change, negative = inhibition in assay [5] was -3.34% [at 30.8 µM].

On to `Cc1ccc(C2CC(=O)Oc3cc(C)cc(C)c32)cc1` (stereo not given), for which the Potency result in assay [1], in assay [2], in assay [3], in assay [4] and in assay [5] was “inactive” each time.

For `COc1ccc(OC)c(Nc2ncc3c(n2)CCN(Cc2cc(OC)c(OC)c(OC)c2)C3)c1`, the Potency entry in assay [1], in assay [2], in assay [3], in assay [4] and in assay [5] was “inactive” each time.

With `Cn1nc(-c2ccccn2)nc2c(=O)n(C)c(=O)nc1-2`, the Potency in assay [1] was 1.69 µM (active). Further, the Potency result in assay [2], in assay [3], in assay [4] and in assay [5] was “inactive” each time.

In the case of `COC(=O)c1c(NC(=O)c2c(OC)cccc2OC)sc2c1CCCC2`, the Potency result in assay [1], in assay [2], in assay [3], in assay [4] and in assay [5] was “inactive” throughout.

As to `COC(=O)c1ccc(CNC(=O)/C=C/[C@H]2O[C@@H](n3cc(C)c(=O)[nH]c3=O)C[C@@H]2O)cc1`, the Potency result in assay [1], in assay [2], in assay [3], in assay [4] and in assay [5] was “inactive” throughout.

With `CC(=O)NC(c1ccccc1)c1cc(Cl)c2cccnc2c1O` (stereo not given), the Potency entry in assay [1], in assay [2], in assay [3], in assay [4] and in assay [5] was “inactive” throughout.

As for `COc1ccc2ccccc2c1C(=O)/C=C\c1ccoc1`, in assay [1], the Potency is 42.6 µM (active). Further, the Potency result in assay [2], in assay [3], in assay [4] and in assay [5] was “inactive” throughout.

Take `O=C(Nc1cccs1)Nc1ccccc1Cl`: the Potency result in assay [1], in assay [2] and in assay [4] was “inactive” each time. In assay [3], the activation is 6.52% [at 17.1 µM, percent relative to cAMP agonist control]. In assay [5], the activity change, negative = inhibition was 6.73% [at 30.8 µM].

`O=C(CCc1ccc(O)c(O)c1)N/N=C/c1cc2c(cc1[N+](=O)[O-])OCO2`: in assay [1], the Potency was 23.9 µM (active). Further, the Potency result in assay [2], in assay [3], in assay [4] and in assay [5] was “inactive” throughout.

Regarding `Cc1c(C(=O)OCC(=O)N2CCCC2=O)oc2ccccc12`, the Potency entry in assay [1], in assay [2], in assay [3], in assay [4] and in assay [5] was “inactive” throughout.

For `O=C(CSc1nnc(-c2cccnc2)n1CCc1ccccc1)NCc1ccccc1`, the Potency result in assay [1], in assay [2] and in assay [4] was “inactive” each time. Further, in assay [3], the activation was 4.59% [at 17.1 µM, percent relative to cAMP agonist control]. For the same compound, in assay [5], the activity change, negative = inhibition is -2.95% [at 30.8 µM].

Regarding `Cc1nnc(SCc2cccc3ccccc23)s1`, the Potency entry in assay [1], in assay [2], in assay [3], in assay [4] and in assay [5] was “inactive” in each case.

Regarding `COC(=O)c1cc2sc(C)cc2n1Cc1ccccc1`, the Potency result in assay [1], in assay [2], in assay [3], in assay [4] and in assay [5] was “inactive” each time.

For `COc1ccc(/C=N/Nc2ccc(C(=O)O)cc2)cc1Br`, the Potency entry in assay [1], in assay [2], in assay [3], in assay [4] and in assay [5] was “inactive” each time.

Consider `CCCC1C2CN(C(C)C)CC=C2C(C#N)=C(N)C1(C#N)C#N` (stereo not given), for which the Potency in assay [1] is 37.9 µM (active); in assay [2], 35.5 µM (active); in assay [3] it was 56.2 µM (active); in assay [4] it was 33.8 µM (active). In addition, in assay [5], the Potency entry was “inactive”.

On to `Cc1cccc(Cn2c(SCc3ccc(C(=O)N4CCCCCC4)cc3)nc3ccncc32)c1`, for which the Potency entry in assay [1], in assay [2], in assay [3], in assay [4] and in assay [5] was “inactive” throughout.

On to `Cc1cccc(N=C2NC(=O)/C(=C/C=C/c3ccco3)S2)c1C`, for which the Potency in assay [1] was 9.53 µM (active). Moreover, the Potency entry in assay [2], in assay [3], in assay [4] and in assay [5] was “inactive” throughout.

Consider `COc1ccc(NC(=O)c2ccc3c(SCC(=O)O)c4c(nc3c2)CCCC4)c(OC)c1`, for which the Potency in assay [1] was 75.7 µM (active). The Potency entry in assay [2], in assay [3], in assay [4] and in assay [5] was “inactive” each time.

Take `Cc1ccc(/C=C2\SC(=S)N(NS(=O)(=O)c3ccc(C)cc3)C2=O)cc1`: the Potency in assay [1] is 39.8 µM (active). The Potency result in assay [2] and in assay [4] was “inactive” throughout. Also, in assay [3], the activation was 11.9% [at 17.1 µM, percent relative to cAMP agonist control]. The activity change, negative = inhibition in assay [5] is -10.4% [at 30.8 µM].

For the origin of these results see PubChem BioAssay (NCATS).
